Sampled rows, rich in hits. Any-hit rate of the full collection: about 1.5%.
PP5 inh – PP5 phosphatase inhibitors, primary screen, biochemical, fluorescence. Serine/threonine-protein phosphatase 5 (Homo sapiens), P53041. purified PP5c, OMFP substrate fluorescence. inhibition, % at 6.7 µM. 0.18% of 320,000 active. AID 1987, 2009;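 active means inhibition above the campaign's mean inhibition across all tested compounds plus 3 SD, cut at about 9.5% in these data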;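 further: 0% = DMSO only and 100% = 100 µM cantharidin control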
HIF act – HIF pathway transcriptional activators, primary screen, cell-based, U2OS HRE-luciferase, luminescence; 0.32% of 300,000 active; activation, % at 7.5 µM (by protocol); U2OS HRE-luciferase reporter; normalized: DMSO 0%, desferrioxamine 100%;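 active means mean activation of at least 10% of the iron chelator positive control signal, with at least half of replicates also reaching 10%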
STK33 kinase inh – inhibitors of purified STK33 kinase, primary screen, biochemical, ADP-Glo luminescence, homogeneous, cell-free | Serine/threonine-protein kinase 33 (Homo sapiens), Q9BYT3 | MBP phosphorylation | inhibition, % at 10 µM | 0.073% of 320,000 active;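 active means inhibition at or above 25%, using the most active replicate where run in duplicate; inactive means inhibition below 25%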
Target sequence (Q9BYT3 whole entry, looked up): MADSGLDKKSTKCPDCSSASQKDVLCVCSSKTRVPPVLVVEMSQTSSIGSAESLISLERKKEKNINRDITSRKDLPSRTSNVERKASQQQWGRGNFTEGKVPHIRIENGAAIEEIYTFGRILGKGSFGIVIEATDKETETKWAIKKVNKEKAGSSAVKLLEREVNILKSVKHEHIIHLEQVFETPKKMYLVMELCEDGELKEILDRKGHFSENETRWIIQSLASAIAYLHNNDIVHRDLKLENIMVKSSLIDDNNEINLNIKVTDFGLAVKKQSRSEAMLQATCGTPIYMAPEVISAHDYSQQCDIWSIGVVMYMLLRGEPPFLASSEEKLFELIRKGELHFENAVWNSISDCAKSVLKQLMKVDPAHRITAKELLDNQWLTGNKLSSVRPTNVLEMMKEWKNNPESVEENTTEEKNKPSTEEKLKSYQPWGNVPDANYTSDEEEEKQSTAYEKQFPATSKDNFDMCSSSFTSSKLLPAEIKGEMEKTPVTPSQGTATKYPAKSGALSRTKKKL
PP1 counter – PP1-alpha phosphatase inhibitors, primary screen, counter-screen for PP5 inhibitor project, biochemical, fluorescence, OMFP substrate, single point; inhibition, % at 6.7 µM; Serine/threonine-protein phosphatase PP1-alpha catalytic subunit (Homo sapiens), P62136; 0.9% of 320,000 active; purified PP1alpha; AID 2235, 2010;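 active means inhibition above the mean inhibition of all tested compounds plus 3 SD, computed separately for each screening campaign, cut at about 15% in these data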
Dyrk1A ADPGlo – rat Dyrk1A kinase inhibitors, primary screen, biochemical, single point, plate reader; Dual specificity tyrosine-phosphorylation-regulated kinase 1A (Rattus norvegicus), Q63470; ADP-Glo luminescence, NFATc1 peptide; inhibition, % at 12.5 µM; 0.43% of 310,000 active; AID 504441, 2011; in the data active means inhibition above about 50%;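 further: plate controls were vehicle with enzyme for no effect and no enzyme for full effect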
ADP-Glo artifact – ADP-Glo luciferase interference without Dyrk1A, dose response, artefact control for Dyrk1A inhibitor project, biochemical, luminescence, cherry-pick, set 02; shares compounds with Dyrk1A ADPGlo; 1,300 tested, under 10 active; AC50, µM (series often up to 12 µM), without a hit: top-dose activity change, negative = inhibition; AID 588348, 2011; ADP-Glo luciferase artifact assay, no Dyrk1A;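 active means fitted half-maximal dose AC50 no more than ten times the top valid tested dose, with luminescence dropping as dose rises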
Starred values were filed as active, the others as inactive; x = not tested or not shown; ! = repeats disagree.

SMILES	PP5 inh	HIF act	STK33 kinase inh	PP1 counter	Dyrk1A ADPGlo	ADP-Glo artifact
Cc1cc(Cl)c(S(=O)(=O)N2CCN(c3ccc(F)cc3)CC2)cc1OCC(N)=O	3	-1	-1	-1	1	x
CCN(CC)CCNC(=O)c1cc2c(=O)n(C)c3ccccc3c2n1C	-1	0	2	4	58*	2%
O=C(c1ccc(Br)cc1)N1CCN(c2ncccn2)CC1	-2	0	-19	-1	-6	x
CC(=O)c1nc2ccccc2n1S(=O)(=O)c1ccc(Cl)cc1	0	0	0	0	83*	7%
CC(C)=CCc1c(O)ccc2c1OC(c1ccc(O)c(O)c1)CC2=O (stereo not drawn)	3	-1	3	1	64*	10%
CCN(CC)c1ncnc2c1cnn2Cc1ccc(Cl)cc1	2	-1	-1	-2	x	x
CC(=O)Nc1cc2c(cc1[N+](=O)[O-])-c1ccccc1C2=NO	x	x	x	x	45	x
CN(C)C(=O)COC(=O)c1cccc(CN2C(=O)c3ccccc3C2=O)c1	0	0	0	-1	0	x
Oc1ccc(NC(=S)N=Nc2c(O)[nH]c3ccc(Br)cc23)cc1	x	-1	x	x	51*	10%
OCC[C@@H]1C[C@H](O)[C@@H](O)[C@@]2(CCc3ccccc3CO2)O1	-6	0	5	8	52*	7%
CCc1ncc(/C=C2\C(=O)Nc3ccccc32)[nH]1	1	2	49*	-1	57*	6%
COc1ccc(N(CC(=O)Nc2ccc3c(c2)OCCO3)S(=O)(=O)c2c(C)nn(C)c2C)cc1	0	0	1	-3	56*	11%
N=C1S/C(=C\c2ccc(O)cc2)C(=O)N1c1ccc(F)cc1	3	0	2	3	78*	14%
O=c1c(O[C@@H]2O[C@H](CO)C(O)C2O)c(-c2ccc(O)c(O)c2)oc2cc(O)cc(O)c12 (stereo partly drawn)	x	x	6	x	64*	13%
Cc1ccc(OCCNC(=O)CNC(=O)c2ccc(Cl)c([N+](=O)[O-])c2)cc1	x	x	-1	x	-8	x
COc1ccc(/C=N/Nc2nc(Nc3ccccc3)nc(N3CCCC3)n2)cc1[N+](=O)[O-]	2	-1	-1	8	-3	x
Cc1ccccc1-c1nnc(SCC(=O)NC2CCCC2)n1C	-2	0	0	-9	-2	x
CCOC(=O)C[C@H]1c2cc(C(F)(F)F)ccc2S(=O)(=O)N1C(C)C	0	0	-3	-2	54*	12%
CN(C)CCNC(=O)c1cc2c(=O)n(C)c3ccccc3c2n1C	2	0	3	5	53*	9%
CCN(CC)C(=O)Oc1ccc2c(c1)O/C(=C\c1ccco1)C2=O	1	1	-3	1	53*	8%
O=C(c1cc(-c2ccc(Cl)cc2)n(-c2ccc(Cl)c(Cl)c2)n1)N1CCOCC1	1	0	-2	-1	8	x
O=C(COC(=O)c1ccc(S(=O)(=O)N2CCCC2)cc1)NCc1ccco1	1	0	-1	1	-1	x
Cc1ncc(CO)c(/C=N/Nc2ccc(C(F)(F)F)cn2)c1O	0	9.6*	4	-2	50*	9%
N#C/C(=C\c1ccc(O)c(O)c1)C(=O)NCCc1ccccc1	1	x	5	1	70*	11%
COc1ccc(-n2nc(C)cc2Nc2ccccc2C(=O)O)cc1	3	0	0	1	66*	8%
SMILES	PP5 inh	HIF act	STK33 kinase inh	PP1 counter	Dyrk1A ADPGlo	ADP-Glo artifact
NC(=S)n1[nH]c(-c2ccc([N+](=O)[O-])cc2)c(N=Nc2cccc(Cl)c2)c1=O	x	0	x	x	3	x
COC(=O)c1cc(C)nc2c1C(=O)C(=O)C=C2N1CCOCC1	7	-2	1	16*	61*	8%
Oc1ccc(-c2nccc(-c3cccs3)n2)cc1	1	4	7	-4	61*	5%
O=C(O)C1CCCCN1C(=O)c1ccc(S(=O)(=O)N2CCCC2)cc1 (stereo not drawn)	x	x	x	x	5	x
COc1ccc(OC)c(N=c2oc3cc(O)ccc3cc2C(N)=O)c1	1	0	1	4	81*	6%
CCOC(=O)C1=C(C)OC(N)=C(C#N)C1c1cc2c(cc1Br)OCO2 (stereo not drawn)	0	0	12	-2	54*	7%
COc1cc(S(=O)(=O)Nc2cccnc2)ccc1Cl	-3	0	-1	1	x	x
CCn1c(CSc2nc3ccccc3s2)nnc1SCC(=O)c1ccc(O)c(O)c1	3	0	-2	3	2	x
O=C(N/N=C/c1cccc(O)c1)N/N=C/c1cccc(O)c1	1	-1	3	-2	54*	8%
CCOC(=O)C(Cc1ccc(O)cc1)NC(=O)CCc1c[nH]c2ccccc12 (stereo not drawn)	0	-1	-1	0	51*	12%
Cc1cccc(Nc2nc(N)c([N+](=O)[O-])c(N3CCC(C)CC3)n2)c1	6	0	1	13	50*	6%
CCn1c2ccccc2c2cc(/C=N/O)ccc21	2	1	-1	3	80*	8%
COc1cc(/C=C2\C(=N)N3N=C(C)SC3=NC2=O)cc(OC)c1OCCOc1ccccc1C	2	-24	-2	3	1	x
CC1=C(C(=O)OCc2ccc3c(c2)OCO3)C(c2ccccc2)NC(=O)N1 (stereo not drawn)	3	4	-1	3	77*	8%
COc1ccc(N2Nc3n[nH]c(N)c3N2)cc1	2	0	11	-6	61*	10%
CCCn1c(CN2CCN(C(C)=O)CC2)nc2cc(S(=O)(=O)N(C)C)ccc21	-5	-30	15	-6	-1	x
O=c1cc(S(=O)(=O)Cc2ccccc2)[nH]c(=O)[nH]1	x	x	x	x	3	x
CS(=O)(=O)c1ccc2c(c1)sc1nc(=O)c(/C=C3/C=CC(=O)C(O)=C3)c(N)n12	3	0	2	-2	55*	10%
O=C(Oc1ccc(/C=N/O)cc1)c1ccccc1	2	0	-1	-2	0	x
COc1ccc(NC(=O)Nc2ccc(OC)cc2)cc1	-1	2	1	3	5	x
Cc1ccc(S(=O)(=O)NC(=O)Nc2cccc(S(=O)(=O)N(C)C)c2)cc1	x	x	-1	x	0	x
CCN1C(=NCc2ccco2)N[C@@H](c2cccc(F)c2)C(C(=O)OC)=C1C	-1	0	-1	2	2	x
O=C(CCCN1C(=O)/C(=C/c2ccccc2)SC1=S)Nc1ccc(C(=O)O)c(O)c1	5	0	-4	8	-4	x
NC(=O)c1cc2ccccc2oc1=NCc1ccccc1	1	0	0	-1	68*	7%
COc1ccc(NC(=S)Nc2cccc3cnccc23)cc1	1	0	4	1	56*	7%
COC(=O)c1c[nH]c2c1-c1cc(C(=O)OCc3ccccc3)n(S(=O)(=O)c3ccc(C)cc3)c1C(=O)C2=O	x	x	x	x	-1	x
